Compound activity: PubChem, National Center for Advancing Translational Sciences (NCATS)
D2 ag-1 – human D2 receptor agonism in beta-arrestin assay. P14416. activation, % (no concentration beside the values). DiscoveRx PathHunter D2 beta-arrestin, luminescence, 90 min; 100% = 57 uM dopamine signal. AID 624465. 0.084% of 360,000 active; in the data active means activation above about 40%
Target sequence (P14416 whole entry, looked up): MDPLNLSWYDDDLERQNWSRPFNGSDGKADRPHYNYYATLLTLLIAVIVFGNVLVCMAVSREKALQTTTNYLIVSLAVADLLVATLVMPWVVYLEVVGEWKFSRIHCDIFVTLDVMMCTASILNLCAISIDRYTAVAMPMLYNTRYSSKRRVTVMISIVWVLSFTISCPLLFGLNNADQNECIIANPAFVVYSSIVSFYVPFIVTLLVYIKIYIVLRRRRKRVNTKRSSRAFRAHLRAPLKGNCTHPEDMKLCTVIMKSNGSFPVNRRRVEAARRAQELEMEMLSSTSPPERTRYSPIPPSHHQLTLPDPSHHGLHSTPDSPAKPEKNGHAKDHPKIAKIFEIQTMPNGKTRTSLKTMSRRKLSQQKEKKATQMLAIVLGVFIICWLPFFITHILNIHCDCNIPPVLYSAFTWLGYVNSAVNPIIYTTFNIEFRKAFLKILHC
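Agonist mode: compounds alone added to overnight-plated D2 PathHunter cells for 90 min at 37 C, with 57 uM final dopamine (EC100) defining full response. Beta-arrestin recruitment detected by chemiluminescent reagent, read after 1 h at ambient temperature.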
D2 antag – antagonists of human D2 dopamine receptor; 2% of 340,000 active; P14416; HEK293 TREx D2 cells, calcium flux, dopamine EC80; AID 485344; inhibition, % at 10 µM; in the data active means inhibition above about 30%; inactive means below that, where a call was filed; further: 0% is about no effect
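Calcium mobilization kinetics were recorded at 1 s intervals in tetracycline-induced HEK293 T-REx D2 cells, first for 180 s after compound addition and then 180 s after EC80 dopamine.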
D2 PAM-1 – potentiates the human D2 dopamine receptor allosterically; 0.23% of 360,000 active; DiscoveRx D2 beta-arrestin cells, luminescence, 90 min; 100% = 57 uM dopamine signal; potentiation, % (concentration not given with the values); P14416; in the data active means potentiation above about 50%
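D2 cells co-treated with compound plus 50 nM dopamine (EC20) for 90 min at 37 deg C to detect potentiation. Beta-arrestin recruitment was read as enzyme-fragment luminescence after 1 h at ambient temperature. Full response was set by 57 uM dopamine.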
D2 PAM-2 – D2 dopamine receptor (human) potentiation; P14416; HEK293 T-REx D2, calcium flux, EC20 dopamine potentiation; potentiation, % at 10 µM; 0.34% of 340,000 active; AID 485347;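 active means potentiation over 3 SD above the plate norm, cut at about 30% in these data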; further: 0% is about no effect
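Potentiation of an EC20 dopamine calcium response measured kinetically over 180 s, after a preceding 180 s compound-only read flagging agonists. Cells: inducible Hek293 Trex D2 line, 4000/well, cultured overnight at 30 C before dye loading.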
D2 ag-2 – agonists of human D2 dopamine receptor; 0.53% of 340,000 active; AID 485358; HEK293 T-REx D2 cells, calcium flux agonist mode; P14416; activation, % at 2 µM;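 active means activation over 3 SD above normal in the single-dose calcium agonist read, cut at about 30% in these data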; further: 0% is about no effect
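Agonism scored from kinetic calcium signal (1 read/sec, 180 s) following compound pin transfer, after a 10 s baseline. Cells: HEK293 Trex line expressing inducible D2 receptor coupled to calcium, dye-loaded after overnight culture at 30 C.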
* hit, by the source's call. Sampled rows, rich in hits. Any-hit rate of the full collection: about 2.4%.

`N#C/C(=C\c1ccc(O)c(Br)c1)C(=O)NCc1ccccc1` gave D2 ag-1 -1.6, D2 antag 69.4*, D2 PAM-1 -5.0, D2 PAM-2 14.4 and D2 ag-2 -1.0.
For Cc1ccc(S(=O)(=O)N(C)C)cc1NC(=S)N1CCc2ccccc21 the results were D2 ag-1 -6.0, D2 antag 55.3*, D2 PAM-1 -28.5, D2 PAM-2 -27.9 and D2 ag-2 2.3.
CNCc1c(OCc2ccc(F)cc2)ccc2ccccc12 was read as D2 ag-1 -2.4, D2 antag 74.4*, D2 PAM-1 -6.6, D2 PAM-2 -15.5 and D2 ag-2 0.2.
C=CCn1c(Oc2cc(C)ccc2C)nc2c1c(=O)n(C)c(=O)n2C was read as D2 ag-1 0.4, D2 antag 30.0*, D2 PAM-1 16.4, D2 PAM-2 14.8 and D2 ag-2 -0.6.
`Cc1ccccc1NC(=O)c1ccc(NC(=O)c2ccco2)cc1` gave D2 ag-1 1.6, D2 antag 44.8*, D2 PAM-1 -11.9, D2 PAM-2 -12.6 and D2 ag-2 1.7.
`O=C(Nc1ccc(C(=O)OCc2cc(=O)n3c4c(sc3n2)CCCC4)cc1)c1ccccc1` gave D2 PAM-2 2.7 and D2 ag-2 1.1.
CCCCN1CCNC[C@@H]1Cc1ccccc1 was read as D2 ag-1 -4.7, D2 antag 2.3, D2 PAM-1 -11.2, D2 PAM-2 -10.7 and D2 ag-2 0.2.
For COc1cccc(C2CC(=O)Nc3c2c(=O)n(C)c2ncnn32)c1OC (stereo not given) the results were D2 PAM-2 10.3 and D2 ag-2 -0.8.
For Cn1c2c(c(=O)n(C)c1=O)C1(C(=O)Nc3ccccc31)C(C#N)=C(N)O2 (stereo not given) the results were D2 ag-1 10.2 and D2 PAM-1 53.6*.
For COc1ccc(C2=Nc3ccc(Br)cc3C(c3ccccc3)N2CC(=O)NN)cc1 (stereo not given) the results were D2 ag-1 -2.2, D2 PAM-1 -32.2 and D2 PAM-2 -26.3.
`C/C(=N\O)c1cc(Cl)cc(Cl)c1O` gave D2 ag-1 -4.6, D2 antag -8.9, D2 PAM-1 -8.0, D2 PAM-2 13.7 and D2 ag-2 0.3.
For CCC(CC)c1nnc(NC(=O)CS(=O)(=O)Cc2ccccc2)s1 the results were D2 ag-1 0.5 and D2 PAM-1 8.9.
`CCN(CC(=O)NC(c1ccccc1)c1ccccc1)Cc1nc2ccccc2c(=O)[nH]1` gave D2 ag-1 -3.5, D2 antag 32.4*, D2 PAM-1 -11.2, D2 PAM-2 -13.8 and D2 ag-2 5.9.
Screening CN1CCN(c2nc3c(c(=O)n(C)c(=O)n3C)n2Cc2ccc(Cl)cc2)CC1 returned D2 ag-1 -0.6, D2 antag -6.0, D2 PAM-1 -4.8, D2 PAM-2 -6.1 and D2 ag-2 0.5.
`Cc1ccc(CN2CCN(Cc3cccc4c3OCO4)CC2CCO)cc1` (stereo not given) gave D2 ag-1 -1.2, D2 antag 88.2*, D2 PAM-1 -13.0, D2 PAM-2 -19.0 and D2 ag-2 0.1.
COc1ccc(Cl)cc1S(=O)(=O)n1cnc2ccccc21 was read as D2 ag-1 -4.2, D2 antag 79.0*, D2 PAM-1 12.5, D2 PAM-2 12.1 and D2 ag-2 -0.5.
CC(C)Cc1nnc(NC(=O)CCC(=O)Nc2ccc(Cl)cc2)s1 was read as D2 ag-1 -1.9, D2 antag 19.3, D2 PAM-1 -16.9, D2 PAM-2 -4.4 and D2 ag-2 -0.1.
For COc1ccc(C(=O)[C@H]2[C@H]3C(=O)N(c4ccccc4)C(=O)[C@H]3C3C=CC=NN32)cc1 (stereo not given in full) the results were D2 ag-1 -3.3, D2 antag 43.1*, D2 PAM-1 -3.3, D2 PAM-2 -4.2 and D2 ag-2 -0.1.
COc1cc(CNCCN2CCOCC2)ccc1OCc1cccc(Cl)c1 was read as D2 ag-1 -1.1, D2 antag 42.3*, D2 PAM-1 -11.0, D2 PAM-2 1.4 and D2 ag-2 -0.5.
For CCOc1ccc(CNC(=O)C2CCCN(S(=O)(=O)N3CCC(C)CC3)C2)cc1OC (stereo not given) the results were D2 ag-1 -0.4 and D2 PAM-1 -3.4.
O=C(c1cccc(S(=O)(=O)N2CCCCC2)c1)N1CCOCC1 was read as D2 ag-1 -3.4, D2 antag 9.8, D2 PAM-1 -13.2, D2 PAM-2 -0.6 and D2 ag-2 0.1.
Screening Cc1c(C(=O)Nc2ccc(F)cc2F)oc2ccc3c(c12)C(=O)CC(C)(C)O3 returned D2 PAM-2 3.3 and D2 ag-2 -0.7.
COc1ccccc1/C=N/NC(=O)c1ccc(Br)cc1 was read as D2 ag-1 -1.4, D2 antag 71.6*, D2 PAM-1 -15.5, D2 PAM-2 -13.1 and D2 ag-2 -0.9.
`Cc1cc(NC(=O)c2cc(-c3ccc(OC(C)C)cc3)nc3ccccc23)no1` gave D2 ag-1 0.3, D2 antag -20.8, D2 PAM-1 -2.3, D2 PAM-2 30.1* and D2 ag-2 2.0.
Cn1cccc1C(=O)OCC(=O)N1CC(=O)Nc2ccccc21 was read as D2 ag-1 -4.4, D2 antag 33.7*, D2 PAM-1 -21.6, D2 PAM-2 2.4 and D2 ag-2 2.0.
For Nc1cc(=O)[nH]c(SCC(=O)Nc2ccc(Cl)c(Cl)c2)n1 the results were D2 ag-1 -1.4, D2 antag -8.2, D2 PAM-1 -9.3, D2 PAM-2 -6.4 and D2 ag-2 0.5.
For O=C(c1cc([N+](=O)[O-])ccc1N1CCOCC1)N1CCN(S(=O)(=O)c2cc(Cl)ccc2Cl)CC1 the results were D2 ag-1 -5.5, D2 antag 11.8, D2 PAM-1 -7.8, D2 PAM-2 9.0 and D2 ag-2 -0.2.
CC(CCc1ccccc1)N1CCN(Cc2ccccc2)CC1 (stereo not given) was read as D2 ag-1 -0.5, D2 antag 60.7*, D2 PAM-1 -40.8, D2 PAM-2 -16.3 and D2 ag-2 -0.1.
For CCCC(=O)Nc1nc2nc(-c3ccccc3)cc(=O)n2[nH]1 the results were D2 ag-1 -1.4, D2 antag 31.8*, D2 PAM-1 -6.5, D2 PAM-2 3.0 and D2 ag-2 0.0.
For CC1=CS/C(=C(/C#N)C(=O)NCc2ccco2)N1c1ccccc1 the results were D2 ag-1 -4.7, D2 antag 30.5*, D2 PAM-1 -6.7, D2 PAM-2 -0.5 and D2 ag-2 -0.4.
For CC1CCCN(c2nc3c(c(=O)n(C)c(=O)n3C)n2CCSc2nc3ccccc3o2)C1 (stereo not given) the results were D2 ag-1 -2.3, D2 antag -11.4, D2 PAM-1 -4.7, D2 PAM-2 30.4* and D2 ag-2 -0.6.
Screening O=Cc1ccc(OCC(=O)NCC2CCCO2)cc1 (stereo not given) returned D2 ag-1 -5.5, D2 antag 30.1*, D2 PAM-1 -7.5, D2 PAM-2 -10.3 and D2 ag-2 -0.2.
CN1/C(=C\C(=O)c2cccnc2)C(C)(C)c2ccccc21 was read as D2 ag-1 -1.8, D2 antag 32.3*, D2 PAM-1 -7.8, D2 PAM-2 2.9 and D2 ag-2 -0.6.
